According to PubChem BioAssay (NCI):
The panel holds about 83,000 compounds, 20% with a hit somewhere; the sample as a whole holds those more often.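 96-well plates, one dose, 48 hours. Percent growth reported; active if below 10.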 Values without a mark were called inactive. Activity calls are given as the source filed them.

Columns and labels:
Experiment in all cases: NCI-60 one-dose screen, 48 h (100 = growth as untreated, 0 = no growth, -100 = all killed)
786-0 renal = conditions: 10 µM unless noted
DU-145 prostate = conditions: 10 µM unless noted
MDA-MB-231 breast = conditions: 10 µM unless noted
SF-268 CNS = conditions: 10 µM unless noted
SF-539 CNS = conditions: 10 µM unless noted
UACC-257 melanoma = conditions: 10 µM unless noted
HCT-15 colon = conditions: 10 µM
SNB-19 CNS = conditions: 10 µM unless noted
PC-3 prostate = conditions: 10 µM unless noted
UACC-62 melanoma = conditions: 10 µM unless noted
LOX IMVI melanoma = conditions: 10 µM unless noted
SK-MEL-28 melanoma = conditions: 10 µM unless noted
SN12C renal = conditions: 10 µM unless noted
MOLT-4 leukemia = conditions: 10 µM
OVCAR-8 ovarian = conditions: 10 µM unless noted
OVCAR-3 ovarian = conditions: 10 µM unless noted
MDA-MB-435 melanoma = conditions: 10 µM unless noted
SW-620 colon = conditions: 10 µM unless noted
MCF7 breast = conditions: 10 µM unless noted
KM12 colon = conditions: 10 µM unless noted

Row | SMILES | growth (786-0 renal) | growth (DU-145 prostate) | growth (MDA-MB-231 breast) | growth (SF-268 CNS) | growth (SF-539 CNS) | growth (UACC-257 melanoma) | growth (HCT-15 colon) | growth (SNB-19 CNS) | growth (PC-3 prostate) | growth (UACC-62 melanoma) | growth (LOX IMVI melanoma) | growth (SK-MEL-28 melanoma) [%] | growth (SN12C renal) | growth (MOLT-4 leukemia) | growth (OVCAR-8 ovarian) | growth (OVCAR-3 ovarian) | growth (MDA-MB-435 melanoma) | growth (SW-620 colon) | growth (MCF7 breast) | growth (KM12 colon)
1 | OC1CCCCC1N1CCC(c2ccccc2)CC1 (stereo not drawn) | 93.1% | 112% | 119% | 106% | 119% | 109% | 110% | 117% | 91% | 115% | 99.4% | 103 | 109% | 79.9% | 103% | 106% | 100% | 99.3% | 94.1% | 104%
2 | Cn1cnnc1[S-].[Au+].c1ccc([PH+](c2ccccc2)c2ccccc2)cc1 | 1.78% (active) | 33.6% | 30.3% | 12.5% | 15.4% | 22.9% | -67.4% (active) | 11.4% | 23.8% | -15.1% (active) | -48.6% (active) | 10.5 | 15.9% | -9.25% (active) | 20.3% | -81.2% (active) | 11.1% | -49.3% (active) | -56.5% (active) | 58.3%
3 | CCC[CH2][Sn]([CH2]CCC)([CH2]CCC)[O]C(=O)c1ccc(Cl)cc1Cl | -91.7% (active) | -98% (active) | -88.2% (active) | -95.5% (active) | -91.7% (active) | -94.8% (active) | -82.9% (active) | -86.3% (active) | -76.8% (active) | -95.4% (active) | -70.3% (active) | – | -83.9% (active) | -16.6% (active) | -63.6% (active) | -98.3% (active) | -85.4% (active) | -71.7% (active) | – | -92.4% (active)
